Consider 8 molecules from PubChem BioAssay.

By AC50 is commonly meant the concentration giving half of the maximal activity seen. In general, IC50 refers to the concentration needed to halve the response being measured. In general, viability refers to a read-out of living cells in per cent, often relative to untreated cells.

Assay [1] can be described thus: growth inhibition of DIPG glioma cells, dose response, cell-based, SU-DIPG-XVII, MIPE5.0, CellTiter-Glo, qHTS (AID 1347060; cut-off not given, nearly all actives have AC50 up to about 26 µM;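 on AC50: cells exposed to compound for 48 hours before viability readout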). Conditions: SU-DIPG-XVII viability, CellTiter-Glo ATP luminescence. Background: ATP-based viability assays read luminescence as a measure of living cells.
A short description of assay [2]: growth inhibition of DIPG glioma cells, dose response, cell-based, SU-DIPG-XIII, MIPE5.0, CellTiter-Glo, qHTS (AID 1347064; cut-off not given, nearly all actives have AC50 up to about 23 µM;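 on AC50: cells exposed to compound for 48 hours before the viability read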). The following applies: SU-DIPG-XIII viability, CellTiter-Glo ATP luminescence.
Assay [3] is described as follows: viability loss in pontine glioma line – cell-based, SU-DIPG-XXV, MIPE5.0, CellTiter-Glo, qHTS, dose response (AID 1347065; cut-off not given, nearly all actives have AC50 up to about 26 µM;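 further: cells exposed to compound for 48 hours before ATP readout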). The following applies: CellTiter-Glo ATP luminescence.
Assay [4] can be described thus: JHH-DIPG-1 glioma cell viability, MIPE5.0 library, CellTiter-Glo luminescence, qHTS (AID 1347067; cut-off not given, nearly all actives have AC50 up to about 26 µM;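 further: cells exposed to compound for 48 hours before readout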). Conditions: JHH-DIPG-1 glioma viability, CellTiter-Glo ATP luminescence.
Assay [5] can be described thus: SU-DIPG-XXV glioma cell viability, MIPE5.0 library, qHTS (AID 1347068; cut-off not given, nearly all actives have IC50 up to about 30 µM;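 on IC50: cells exposed to compound for 48 hours before viability readout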). A general note: In qHTS, concentration-response curves come from the screen itself.
Assay [6] in a line: sensitizers of A549 cells to miR-34 induction, primary screen, imaging, A549 dox-inducible miR-34, nuclei and caspase counts (AID 1347080;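 active means compounds whose cell count with miR-34 switched on is under 0.7 times the count with it off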). The following applies: A549 miR-34 inducible, Hoechst nuclei count, 48 h.
A short description of assay [7]: survival rescue of mitochondrial mutant cells in low glucose, primary screen, MELAS cybrids, Rieske KO mouse fibroblasts, CellTiter-Glo (AID 1508586;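 active means mean z-score across replicates of 1.96 or higher in either the MELAS or the Rieske mutant cell line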;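 further: z relative to plate mean and SD of compound and empty wells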).
The nature of assay [8]: ovarian cancer cell viability with rucaparib, profiling panel, oncology-focused library, rucaparib conditional (AID 1508598). The following applies: patient-derived ovarian cancer cells, CellTiter-Glo viability, 144 h, stronger effect = lower value.
The mark [9] stands for this setting: stronger effect = lower value, cell number ratio, induced over uninduced.
Where [10] appears, read: measured here: relative caspase fold change +Dox/-Dox.
Where [11] appears, read: measured here: total cells with miR-34 induction, stronger effect = lower value.
[12] abbreviates: measured here: total cells without miR-34 induction.
[13] abbreviates: MELAS cybrid survival, CellTiter-Glo 48 h, stronger effect = higher value.
The mark [14] stands for this setting: Rieske KO mouse fibroblast survival, CellTiter-Glo 72 h.

Inconclusive results are not listed. The source made the active and inactive calls.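 How the source made its calls, unless noted: active means normalized viability below 100% at a tested concentration; inactive means the rest.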

For the molecule `CCN1CCN(Cc2ccc(NC(=O)c3ccc(C)c(NC(=O)c4cncc(-c5cccs5)c4)c3)cc2C(F)(F)F)CC1`, the AC50 in assay [1] is 5.9 µM (active); in assay [2], 14.8 µM (active); in assay [3], 1.05 µM (active); in assay [4] it was 2.63 µM (active). Also, the IC50 in assay [5] was 4.17 µM (active).
`CCCc1c(OCCCOc2ccc(OCC(=O)O)cc2)ccc(C(C)=O)c1O`: the outcome in assay [1], in assay [2], in assay [3], in assay [4] and in assay [5] was inactive. Moreover, the fold change is 0.974 (inactive) in assay [6] (setting [9]) and 1.33 in assay [6] (setting [10]). In addition, the figures for the cell count in assay [6] (setting [11]) and in assay [6] (setting [12]) were 9670 and 9930, respectively.
With `c1ccc2c(-c3cnn4cc(-c5ccc(N6CCNCC6)cc5)cnc34)ccnc2c1`, the AC50 is 3.32 µM (active) in assay [1], 5.25 µM (active) in assay [2], 2.63 µM (active) in assay [3] and 2.63 µM (active) in assay [4]. Also, the IC50 in assay [5] is 5.9 µM (active).
On to `CC(C)C(=O)OCC(=O)[C@@]12O[C@H](C3CCCCC3)O[C@@H]1C[C@H]1[C@@H]3CCC4=CC(=O)C=C[C@]4(C)[C@H]3[C@@H](O)C[C@@]12C`, for which the AC50 was 13.2 µM (active) in assay [1], 13.2 µM (active) in assay [2], 8.33 µM (active) in assay [3] and 2.95 µM (active) in assay [4]. In assay [5], the IC50 is 14.8 µM (active). Besides, the figures for the z-score in assay [7] (setting [13]) and in assay [7] (setting [14]) were -0.376 (inactive) and 1.73, respectively.
As to `CN(C)c1ccc(-c2nc3ncc(Cl)c(N4CCN(CC(=O)Nc5nccs5)CC4)c3[nH]2)cc1`, the concentration at half-maximal activity (AC50) was 2.29 µM (active) in assay [1], 7.23 µM (active) in assay [2], 3.23 µM (active) in assay [3] and 2.29 µM (active) in assay [4]. The molecule was called inactive in assay [5]. The fold change in assay [6] (setting [9]) is 1.06 (inactive); in assay [6] (setting [10]) it was 0.825. The cell count in assay [6] (setting [11]) was 2120; in assay [6] (setting [12]), 2000. The z-score in assay [7] (setting [13]) was 2.54 (active); in assay [7] (setting [14]) it was -0.697.
Consider `COc1cc(Nc2nc3ccccc3nc2NS(=O)(=O)c2ccc(NC(=O)c3ccc(C)c(OC)c3)cc2)cc(OC)c1`, for which the result in assay [1], in assay [2], in assay [3], in assay [4] and in assay [5] was inactive. The fold change in assay [6] (setting [9]) is 0.923 (inactive); in assay [6] (setting [10]), 1.03. Besides, the cell count stood at 7550 in assay [6] (setting [11]) and 8180 in assay [6] (setting [12]). The z-score was -0.401 (inactive) in assay [7] (setting [13]) and 0.479 in assay [7] (setting [14]). The viability in assay [8] (at 0.000305 µM, OCI-C5x cells, with rucaparib 10 µM, 100% = cells with rucaparib alone) was 98.9% (active); in assay [8] (at 0.000305 µM, OCI-C5x cells, without rucaparib), 109% (inactive); in assay [8] (at 0.000305 µM, OCI-P5x cells, with rucaparib 20 µM, 100% = cells with rucaparib alone), 91.1% (active); in assay [8] (at 0.000305 µM, OCI-P5x cells, without rucaparib) it was 95.8% (active); in assay [8] (at 0.00122 µM, OCI-C5x cells, with rucaparib 10 µM, 100% = cells with rucaparib alone) it was 114% (inactive); in assay [8] (at 0.00122 µM, OCI-C5x cells, without rucaparib), 112% (inactive). In addition, the viability was 104% (inactive) in assay [8] (at 0.00122 µM, OCI-P5x cells, with rucaparib 20 µM, 100% = cells with rucaparib alone); 98.9% (active) in assay [8] (at 0.00122 µM, OCI-P5x cells, without rucaparib); 110% (inactive) in assay [8] (at 0.00488 µM, OCI-C5x cells, with rucaparib 10 µM, 100% = cells with rucaparib alone); 112% (inactive) in assay [8] (at 0.00488 µM, OCI-C5x cells, without rucaparib); 103% (inactive) in assay [8] (at 0.00488 µM, OCI-P5x cells, with rucaparib 20 µM, 100% = cells with rucaparib alone); 101% (inactive) in assay [8] (at 0.00488 µM, OCI-P5x cells, without rucaparib). The viability in assay [8] (at 0.0195 µM, OCI-C5x cells, with rucaparib 10 µM, 100% = cells with rucaparib alone) is 106% (inactive); in assay [8] (at 0.0195 µM, OCI-C5x cells, without rucaparib) it was 109% (inactive); in assay [8] (at 0.0195 µM, OCI-P5x cells, with rucaparib 20 µM, 100% = cells with rucaparib alone), 101% (inactive); in assay [8] (at 0.0195 µM, OCI-P5x cells, without rucaparib), 107% (inactive); in assay [8] (at 0.0781 µM, OCI-C5x cells, with rucaparib 10 µM, 100% = cells with rucaparib alone), 118% (inactive); in assay [8] (at 0.0781 µM, OCI-C5x cells, without rucaparib), 114% (inactive). In addition, the viability was 109% (inactive) in assay [8] (at 0.0781 µM, OCI-P5x cells, with rucaparib 20 µM, 100% = cells with rucaparib alone); 108% (inactive) in assay [8] (at 0.0781 µM, OCI-P5x cells, without rucaparib); 108% (inactive) in assay [8] (at 0.313 µM, OCI-C5x cells, with rucaparib 10 µM, 100% = cells with rucaparib alone); 116% (inactive) in assay [8] (at 0.313 µM, OCI-C5x cells, without rucaparib); 107% (inactive) in assay [8] (at 0.313 µM, OCI-P5x cells, with rucaparib 20 µM, 100% = cells with rucaparib alone); 104% (inactive) in assay [8] (at 0.313 µM, OCI-P5x cells, without rucaparib). In addition, the viability in assay [8] (at 1.25 µM, OCI-C5x cells, with rucaparib 10 µM, 100% = cells with rucaparib alone) was 106% (inactive); in assay [8] (at 1.25 µM, OCI-C5x cells, without rucaparib), 120% (inactive); in assay [8] (at 1.25 µM, OCI-P5x cells, with rucaparib 20 µM, 100% = cells with rucaparib alone), 90.5% (active); in assay [8] (at 1.25 µM, OCI-P5x cells, without rucaparib), 108% (inactive); in assay [8] (at 5 µM, OCI-C5x cells, with rucaparib 10 µM, 100% = cells with rucaparib alone), 111% (inactive); in assay [8] (at 5 µM, OCI-C5x cells, without rucaparib) it was 121% (inactive). Besides, the viability in assay [8] (at 5 µM, OCI-P5x cells, with rucaparib 20 µM, 100% = cells with rucaparib alone) was 92.1% (active); in assay [8] (at 5 µM, OCI-P5x cells, without rucaparib), 111% (inactive).
In the case of `CN(CCOc1ccc(C[C@H](Nc2ccccc2C(=O)c2ccccc2)C(=O)O)cc1)c1ccccn1`, the molecule was called inactive in assay [1], in assay [2], in assay [3], in assay [4] and in assay [5].
Regarding `COc1ccc(S(=O)(=O)N(CCO)c2ccccc2CN(C)C/C=C/c2ccc(Cl)cc2)cc1`, the AC50 was 18.6 µM (active) in assay [1], 7.42 µM (active) in assay [2], 16.6 µM (active) in assay [3] and 10.5 µM (active) in assay [4]. In assay [5], the IC50 is 18.6 µM (active).
